# From PubChem BioAssay (EPA / NIEHS)
# Active and inactive are the calls of the source. The calls were made as follows: active = hit-call score of the fitted dose curve at least 0.9, where 1 is the maximum; inactive = score below 0.9.
# Test: APR_HepG2_P-H2AX_72hr: Apredica 72-hour HepG2 Assay for H2AX Phosphorylation (AID 2282916)
# Conditions: imaging, actives raise or lower the signal
# Experimental: APR_HepG2_72hr is a cell-based, multiplexed-readout assay that uses HepG2, a human liver cell line, with measurements taken at 72 hours after chemical dosing in a 384-well plate.APR_HepG2_P-H2AX_72hr is one of 10 assay component(s) measured or calculated from the APR_HepG2_72hr assay. It is designed to make measurements of dna content, a form of viability reporter, as detected with fluorescence intensity signals by HCS Fluorescent Imaging technology.Data from the assay component APR_HepG2_P-H2AX_72hr was analyzed into 1 assay endpoint. This assay endpoint, APR_HepG2_P-H2AX_72hr, was analyzed with bidirectional fitting relative to DMSO as the negative control and baseline of activity. Using a type of viability reporter, measures of protein for gain or loss-of-signal activity can be used to understand the signaling at the pathway-level as they relate to the gene . Furthermore, this assay endpoint can be referred to as a primary readout, because this assay has produced multiple assay endpoints where this one serves a signaling function. To generalize the intended target to other relatable targets, this assay endpoint is annotated to the dna binding intended target family, where the subfamily is cellular response to DNA damage stimulus.
# Cells were treated with dimethyl sulfoxide (DMSO) as a solvent control at a final concentration of 0.5% v/v or with compounds in DMSO with a resulting final DMSO concentration of 0.5% v/v. Compound treatment was done at concentrations of 0.39, 0.78, 1.56, 3.12, 6.24, 12.5, 25, 50, 100, and 200 uM in duplicate on each plate. Cells were treated with compounds for 1, 24, or 72 hr. Carbonyl […] m-chloro-phenylhydrazone (CCCP) and taxol were used as positive controls for mitochondrial function and cytoskeletal stability, respectively; DMSO served as the negative control for this experiment. Cells were fixed by the direct addition of 50 uL formaldehyde in Hank's Balanced Salt Solution (HBSS) to a final concentration of 3.7%. After incubation in the fixation medium for 30 min at room temperature (293-298 K), cells were rinsed twice with HBSS and treated with cell permeabilization buffer (16 uL of 0.5% Triton X-100) for 10 min at room temperature (293-298 K) before labeling. For mitochondrial membrane potential and mitochondrial measurements, pre-fixed cells were incubated with 50 uL of MitoTracker Red CMXRos (Invitrogen) at a concentration of 250 nM for 30 min before fixation. In the remaining cases, post-fixed cells were labeled by incubation with a multiplexed mixture of primary antibodies in HBSS for 60 min at room temperature (293-298 K) to detect immunoreactivity of c-Jun (1:500), phospho-histone H3 (1:100), phospho-histone H2A.x (1:200), p53 (1:400), alpha-tubulin (1:200) and Hoechst 33342 (2 ug/mL). Cells were labeled for multiplexed imaging on two separate plates: a) Hoechst 33342, MitoTracker Red, phospho-histone H3, and alpha-tubulin, and b) Hoechst 33342, phospho-histone H2A.x, and c-Jun. A final rinse with HBSS (50 uL) was performed before analysis. The primary and secondary antibodies for the proteins were phospho-histone H3 (rabbit anti-phospho-histone H3 and FITC-donkey anti-rabbit IgG), phospho-histone H2A.x (mouse anti-phospho-histone H2A.x and FITC-donkey anti-mouse IgG), c-Jun (rabbit anti-phospho-c-Jun and Cy3-donkey anti-rabbit IgG), p53 (sheep anti-p53 and Cy5-donkey anti-sheep IgG), alpha-tubulin (mouse anti-alpha-tubulin and Cy5-donkey anti-mouse IgG). These antibodies are available as the CellCiphr HepG2 assay kit (Millipore).Digital images of each well were captured using a Cellomics ArrayScan VTI (Thermo Scientific Cellomics) (0.8 NA objective, 0.63x optical coupler, and XF-93 filter set) at 20x magnification. The images were acquired using the autofocus feature of the ArrayScan instrument, which entails the following steps. First, the camera focuses on channel 1 (Hoechst 33342), where nuclei are identified. Second, a Z offset of 1 um is used for capturing mitochondria (MitoTracker Red). […]
SMILES,outcome,AC50
c1nc[nH]n1,inactive,
[N-]=[N+]=[N-],inactive,
ClC(Cl)c1ccccc1,inactive,
c1cc2c3c(cccc3c1)CC2,inactive,
CCCCCCCc1ccc(O)cc1,inactive,
O=P(Oc1ccccc1)(Oc1ccccc1)Oc1ccccc1,,66.4 µM (active)
CC(Cl)(Cl)C(=O)O,inactive,
ClC1=C(Cl)C2(Cl)C3C(Cl)C(Cl)CC3C1(Cl)C2(Cl)Cl (stereo not given),,108 µM (active)
CCCCN(CCCC)SN(C)C(=O)Oc1cccc2c1OC(C)(C)C2,,59.9 µM (active)
CCN(CC)c1ccccc1,inactive,
O=P1(N(CCCl)CCCl)NCCCO1 (stereo not given),inactive,
CCOC(=O)c1ccccc1C(=O)OCC,inactive,
CCOP(=S)(Oc1ccc([N+](=O)[O-])cc1)c1ccccc1 (stereo not given),inactive,
ClC(Cl)(Cl)c1ccccc1,inactive,
O=[N+]([O-])c1ccc(Cl)c(Cl)c1,inactive,
c1ccc2c(c1)Nc1ccccc1S2,inactive,
OCC1CO1 (stereo not given),inactive,
CN(C)C(=O)Cl,inactive,
O=C(O)C1C(C(=O)O)C2(Cl)C(Cl)=C(Cl)C1(Cl)C2(Cl)Cl (stereo not given),inactive,
CSC(C)(C)C=NO,inactive,

SMILES,outcome,AC50
Cc1ccc([N+](=O)[O-])cc1C,inactive,
CCOP(=S)(OCC)SCSCC,inactive,
CC(C)(C)OOC(C)(C)C,inactive,
CCC1(c2ccccc2)C(=O)N=C(O)NC1=O (stereo not given),inactive,
CCCCN(CCCC)N=O,inactive,
CC(C)(C)c1ccc(O)cc1,inactive,
CCNc1nc(Cl)nc(NC(C)(C)C)n1,inactive,
CCOc1ccc(C(C)(C)COCc2cccc(Oc3ccccc3)c2)cc1,inactive,
CCOS(=O)(=O)OCC,inactive,
COCCOCCO,inactive,
O=[N+]([O-])c1ccccc1,inactive,
CC(Cc1ccc(OCC(=O)O)cc1)NCC(O)c1csc(C(F)(F)F)n1 (stereo not given),inactive,
CCCN(CCC)c1c([N+](=O)[O-])cc(C(C)C)cc1[N+](=O)[O-],,52.1 µM (active)
c1ccc(OP(Oc2ccccc2)Oc2ccccc2)cc1,inactive,
CCC(C)(C)c1ccc(O)cc1,inactive,
O=C(O)C(Cl)Cl,inactive,
Nc1cc2c3c(c1)C(c1ccccc1)=N[C@@H](NC(=O)c1cccnc1)C(=O)N3CC2,inactive,
Cc1ccc(O)cc1C,inactive,
CCCCc1ccccc1,inactive,
Cc1ccc(N)cc1N,inactive,
